# Key:
# Assay in all cases: DAPPL (digital affinity profiling via proximity ligation, sequencing); 10 mM Tris-HCl pH 7.5, 50 mM NaCl, 1 mM DTT, 4% glycerol, room temperature, 30 min; GST-TFs on glutathione beads, 16-mer random dsDNA library, 0.1% formaldehyde crosslink after washing; high values mean tight binding
# FLI1 = target: T1, FLI1 (Homo sapiens, UniProt Q01543 1-452); details: protein: recombinant; tags: N-terminal GST; dsDNA, one strand shown
# T1 sequence: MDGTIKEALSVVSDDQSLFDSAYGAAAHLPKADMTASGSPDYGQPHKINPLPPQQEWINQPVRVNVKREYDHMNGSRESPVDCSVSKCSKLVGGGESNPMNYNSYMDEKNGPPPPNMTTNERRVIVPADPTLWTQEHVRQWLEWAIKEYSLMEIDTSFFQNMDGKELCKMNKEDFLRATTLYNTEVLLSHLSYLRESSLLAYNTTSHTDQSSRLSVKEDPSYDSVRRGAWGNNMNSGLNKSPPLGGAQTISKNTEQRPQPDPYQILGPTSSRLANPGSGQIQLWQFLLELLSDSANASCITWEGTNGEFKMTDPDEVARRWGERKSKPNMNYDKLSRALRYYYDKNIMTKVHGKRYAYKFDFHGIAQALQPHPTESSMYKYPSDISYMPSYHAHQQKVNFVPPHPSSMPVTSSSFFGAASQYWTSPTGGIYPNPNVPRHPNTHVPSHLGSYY
# In short: (§1)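 Human transcription factors carrying a GST fusion were produced in yeast, bound to glutathione beads, tagged with DNA barcodes and pooled together with a tag-only sample. Each pool was held with 200 nmole of a random double-stranded 16-mer DNA library in Tris/NaCl/DTT/glycerol buffer for 30 min at room temperature, then washed, crosslinked in 0.1% formaldehyde, proximity-ligated with BsaI/T4 ligase (1 h, 37 °C), PCR-amplified and sequenced on an Illumina NextSeq500. Binding signal is the read frequency of each hexamer for a given factor divided by its frequency in the tag-only sample.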
# ELK1 = target: T2, ELK1 (Homo sapiens, UniProt P19419 1-428); details: protein: recombinant; tags: N-terminal GST; dsDNA, one strand shown
# T2 sequence: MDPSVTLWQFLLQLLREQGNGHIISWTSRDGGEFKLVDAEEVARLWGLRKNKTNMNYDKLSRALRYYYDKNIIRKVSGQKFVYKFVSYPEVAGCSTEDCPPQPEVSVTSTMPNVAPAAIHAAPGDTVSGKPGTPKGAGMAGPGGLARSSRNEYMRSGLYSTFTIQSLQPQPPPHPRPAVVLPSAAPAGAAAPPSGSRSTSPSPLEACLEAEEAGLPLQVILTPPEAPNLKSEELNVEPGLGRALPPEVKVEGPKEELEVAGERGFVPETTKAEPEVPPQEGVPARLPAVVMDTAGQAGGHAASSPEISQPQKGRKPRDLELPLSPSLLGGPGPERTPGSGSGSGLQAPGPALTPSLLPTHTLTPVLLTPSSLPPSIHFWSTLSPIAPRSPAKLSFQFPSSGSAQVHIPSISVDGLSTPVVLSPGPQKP
# In short: as §1
# GABPA = target: T3, GABPA (Homo sapiens, UniProt Q06546 1-454); details: protein: recombinant; tags: N-terminal GST; dsDNA, one strand shown
# T3 sequence: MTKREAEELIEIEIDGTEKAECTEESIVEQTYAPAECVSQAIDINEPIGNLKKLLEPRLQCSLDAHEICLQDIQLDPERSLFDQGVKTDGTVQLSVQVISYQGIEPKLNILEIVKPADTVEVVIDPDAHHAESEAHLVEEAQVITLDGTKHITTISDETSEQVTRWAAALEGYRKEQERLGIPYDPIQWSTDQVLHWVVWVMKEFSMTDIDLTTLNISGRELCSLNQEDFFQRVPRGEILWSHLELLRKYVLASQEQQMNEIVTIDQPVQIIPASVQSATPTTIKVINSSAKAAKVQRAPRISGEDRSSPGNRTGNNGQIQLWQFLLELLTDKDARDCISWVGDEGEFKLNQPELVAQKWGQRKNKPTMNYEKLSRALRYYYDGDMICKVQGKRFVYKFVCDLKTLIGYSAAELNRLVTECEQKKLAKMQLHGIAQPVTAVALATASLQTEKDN
# In short: as §1
# ERG = target: T4, ERG (Homo sapiens, UniProt P11308 1-479); details: protein: recombinant; tags: N-terminal GST; dsDNA, one strand shown
# T4 sequence: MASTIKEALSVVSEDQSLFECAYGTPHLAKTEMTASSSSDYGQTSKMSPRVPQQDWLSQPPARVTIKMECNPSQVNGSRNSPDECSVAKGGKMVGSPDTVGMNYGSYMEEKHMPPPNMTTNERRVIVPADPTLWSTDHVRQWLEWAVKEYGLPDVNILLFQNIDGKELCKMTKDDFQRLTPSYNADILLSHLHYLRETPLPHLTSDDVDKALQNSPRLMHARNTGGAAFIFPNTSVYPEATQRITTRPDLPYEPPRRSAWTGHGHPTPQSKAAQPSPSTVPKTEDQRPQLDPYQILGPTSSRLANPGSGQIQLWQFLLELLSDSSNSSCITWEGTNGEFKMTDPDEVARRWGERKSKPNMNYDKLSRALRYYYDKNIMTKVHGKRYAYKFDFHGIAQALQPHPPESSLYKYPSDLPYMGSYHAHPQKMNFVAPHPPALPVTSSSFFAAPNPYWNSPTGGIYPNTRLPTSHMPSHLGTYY
# In short: as §1
# ELF1 = ELF1 (Homo sapiens, UniProt P32519 1-619); details: protein: recombinant; tags: N-terminal GST; dsDNA, one strand shown
# In short: as §1
# EHF = target: T5, EHF (Homo sapiens, UniProt Q9NZC4 1-300); details: protein: recombinant; tags: N-terminal GST; dsDNA, one strand shown
# T5 sequence: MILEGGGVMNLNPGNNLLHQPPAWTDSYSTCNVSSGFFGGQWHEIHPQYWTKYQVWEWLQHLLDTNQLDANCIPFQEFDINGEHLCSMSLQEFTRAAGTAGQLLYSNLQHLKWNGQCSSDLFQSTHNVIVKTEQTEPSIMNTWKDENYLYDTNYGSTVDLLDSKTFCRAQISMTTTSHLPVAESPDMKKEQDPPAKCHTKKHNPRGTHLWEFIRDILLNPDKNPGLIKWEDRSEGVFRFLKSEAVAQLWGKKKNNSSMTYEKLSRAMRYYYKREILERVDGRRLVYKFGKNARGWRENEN
# In short: as §1
# SPI1 = SPI1 (Homo sapiens, UniProt P17947 1-270); details: protein: recombinant; tags: N-terminal GST; dsDNA, one strand shown
# In short: as §1
# SPIB = SPIB (Homo sapiens, UniProt Q01892 1-262); details: protein: recombinant; tags: N-terminal GST; dsDNA, one strand shown
# In short: as §1
# ELK3 = target: T6, ELK3 (Homo sapiens, UniProt P41970 1-407); details: protein: recombinant; tags: N-terminal GST; dsDNA, one strand shown
# T6 sequence: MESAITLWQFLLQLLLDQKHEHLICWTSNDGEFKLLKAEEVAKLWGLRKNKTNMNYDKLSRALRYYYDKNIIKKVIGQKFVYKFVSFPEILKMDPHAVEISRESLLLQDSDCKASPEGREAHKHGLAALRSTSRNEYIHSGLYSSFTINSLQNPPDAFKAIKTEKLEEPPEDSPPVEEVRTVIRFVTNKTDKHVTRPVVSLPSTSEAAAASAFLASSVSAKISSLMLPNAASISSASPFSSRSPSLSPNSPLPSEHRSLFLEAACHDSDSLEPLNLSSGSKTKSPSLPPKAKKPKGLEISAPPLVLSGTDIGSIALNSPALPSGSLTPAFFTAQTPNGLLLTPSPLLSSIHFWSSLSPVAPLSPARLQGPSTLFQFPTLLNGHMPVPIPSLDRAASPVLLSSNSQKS
# In short: as §1
# FEV = target: T7, FEV (Homo sapiens, UniProt Q99581 1-238); details: protein: recombinant; tags: N-terminal GST; dsDNA, one strand shown
# T7 sequence: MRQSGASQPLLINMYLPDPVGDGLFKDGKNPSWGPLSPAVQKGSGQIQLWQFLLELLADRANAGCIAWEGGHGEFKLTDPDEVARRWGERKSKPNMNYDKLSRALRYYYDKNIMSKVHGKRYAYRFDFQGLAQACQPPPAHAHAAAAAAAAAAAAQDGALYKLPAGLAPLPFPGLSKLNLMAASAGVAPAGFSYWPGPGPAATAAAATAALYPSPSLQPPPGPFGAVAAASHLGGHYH
# In short: as §1
# ETV5 = ETV5 (Homo sapiens, UniProt P41161 1-510); details: protein: recombinant; tags: N-terminal GST; dsDNA, one strand shown
# In short: as §1
# HSF1 = HSF1 (Homo sapiens, UniProt Q00613 1-529); details: protein: recombinant; tags: N-terminal GST; chain copies: 3; dsDNA, one strand shown
# In short: as §1
# SPIC = target: T8, SPIC (Homo sapiens, UniProt Q8N5J4 1-248); details: protein: recombinant; tags: N-terminal GST; dsDNA, one strand shown
# T8 sequence: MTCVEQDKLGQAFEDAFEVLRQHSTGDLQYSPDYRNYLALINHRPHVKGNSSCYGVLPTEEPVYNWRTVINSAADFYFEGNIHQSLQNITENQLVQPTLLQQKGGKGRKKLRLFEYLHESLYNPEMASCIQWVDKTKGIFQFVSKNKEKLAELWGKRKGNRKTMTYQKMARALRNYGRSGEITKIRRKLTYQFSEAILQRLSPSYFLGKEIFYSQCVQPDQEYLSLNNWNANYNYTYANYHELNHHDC
# In short: as §1
# ELF4 = ELF4 (Homo sapiens, UniProt Q99607 1-663); details: protein: recombinant; tags: N-terminal GST; dsDNA, one strand shown
# In short: as §1
# ELK4 = target: T9, ELK4 (Homo sapiens, UniProt P28324-2 1-405); details: protein: recombinant; tags: N-terminal GST; dsDNA, one strand shown
# T9 sequence: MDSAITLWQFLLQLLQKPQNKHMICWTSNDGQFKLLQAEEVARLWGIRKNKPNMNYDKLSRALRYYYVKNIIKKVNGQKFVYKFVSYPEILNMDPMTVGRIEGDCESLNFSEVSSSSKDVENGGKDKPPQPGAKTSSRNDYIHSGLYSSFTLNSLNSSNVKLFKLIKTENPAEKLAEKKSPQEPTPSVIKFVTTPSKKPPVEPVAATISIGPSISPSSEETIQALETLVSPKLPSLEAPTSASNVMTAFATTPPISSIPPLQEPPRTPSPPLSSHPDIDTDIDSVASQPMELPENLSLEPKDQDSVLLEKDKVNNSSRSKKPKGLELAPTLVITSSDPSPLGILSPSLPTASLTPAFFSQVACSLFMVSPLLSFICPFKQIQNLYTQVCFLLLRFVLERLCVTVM
# In short: as §1
# ETV2 = target: T10, ETV2 (Homo sapiens, UniProt O00321 1-342); details: protein: recombinant; tags: N-terminal GST; dsDNA, one strand shown
# T10 sequence: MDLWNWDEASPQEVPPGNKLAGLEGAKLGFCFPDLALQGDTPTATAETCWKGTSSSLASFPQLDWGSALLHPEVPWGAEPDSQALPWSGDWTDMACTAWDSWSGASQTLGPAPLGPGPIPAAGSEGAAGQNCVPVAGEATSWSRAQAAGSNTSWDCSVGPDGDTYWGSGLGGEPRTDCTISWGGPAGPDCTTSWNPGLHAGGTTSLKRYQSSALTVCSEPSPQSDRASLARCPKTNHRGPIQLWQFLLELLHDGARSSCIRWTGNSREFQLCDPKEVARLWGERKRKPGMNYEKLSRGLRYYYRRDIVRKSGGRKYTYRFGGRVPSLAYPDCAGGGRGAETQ
# In short: as §1
# ELF3 = target: T11, ELF3 (Homo sapiens, UniProt P78545 1-371); details: protein: recombinant; tags: N-terminal GST; dsDNA, one strand shown
# T11 sequence: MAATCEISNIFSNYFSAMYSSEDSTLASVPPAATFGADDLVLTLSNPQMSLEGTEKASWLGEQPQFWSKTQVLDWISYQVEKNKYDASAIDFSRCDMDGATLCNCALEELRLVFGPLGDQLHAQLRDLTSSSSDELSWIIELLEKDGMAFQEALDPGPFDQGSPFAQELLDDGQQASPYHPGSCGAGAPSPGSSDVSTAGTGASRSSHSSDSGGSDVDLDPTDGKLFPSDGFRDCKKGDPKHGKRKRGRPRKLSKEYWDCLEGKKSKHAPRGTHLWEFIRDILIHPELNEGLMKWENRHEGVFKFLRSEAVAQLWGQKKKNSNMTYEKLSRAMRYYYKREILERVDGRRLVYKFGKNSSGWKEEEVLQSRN
# In short: as §1
# CRX = CRX (Homo sapiens, UniProt O43186 1-299); details: protein: recombinant; tags: N-terminal GST; dsDNA, one strand shown
# In short: as §1
# ETV1 = ETV1 (Homo sapiens, UniProt P50549 1-477); details: protein: recombinant; tags: N-terminal GST; dsDNA, one strand shown
# In short: as §1
# Sequence of ELF1 (P32519 whole entry): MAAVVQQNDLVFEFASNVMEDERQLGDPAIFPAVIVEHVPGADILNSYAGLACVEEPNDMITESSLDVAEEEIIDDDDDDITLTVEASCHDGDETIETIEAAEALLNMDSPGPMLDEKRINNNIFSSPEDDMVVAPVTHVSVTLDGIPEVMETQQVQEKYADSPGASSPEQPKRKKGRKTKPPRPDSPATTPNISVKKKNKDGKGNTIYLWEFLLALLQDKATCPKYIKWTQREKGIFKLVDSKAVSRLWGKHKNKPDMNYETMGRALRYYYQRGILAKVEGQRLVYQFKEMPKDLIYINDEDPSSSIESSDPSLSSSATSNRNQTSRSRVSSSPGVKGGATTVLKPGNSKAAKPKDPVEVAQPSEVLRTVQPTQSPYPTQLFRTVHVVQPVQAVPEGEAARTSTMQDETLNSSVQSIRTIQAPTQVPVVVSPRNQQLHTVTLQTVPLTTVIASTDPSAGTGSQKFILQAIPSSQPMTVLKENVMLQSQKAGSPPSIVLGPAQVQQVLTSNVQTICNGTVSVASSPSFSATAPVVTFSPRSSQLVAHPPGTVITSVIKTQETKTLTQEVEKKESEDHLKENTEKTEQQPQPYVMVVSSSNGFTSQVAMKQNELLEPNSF
# Sequence of ETV5 (P41161 whole entry): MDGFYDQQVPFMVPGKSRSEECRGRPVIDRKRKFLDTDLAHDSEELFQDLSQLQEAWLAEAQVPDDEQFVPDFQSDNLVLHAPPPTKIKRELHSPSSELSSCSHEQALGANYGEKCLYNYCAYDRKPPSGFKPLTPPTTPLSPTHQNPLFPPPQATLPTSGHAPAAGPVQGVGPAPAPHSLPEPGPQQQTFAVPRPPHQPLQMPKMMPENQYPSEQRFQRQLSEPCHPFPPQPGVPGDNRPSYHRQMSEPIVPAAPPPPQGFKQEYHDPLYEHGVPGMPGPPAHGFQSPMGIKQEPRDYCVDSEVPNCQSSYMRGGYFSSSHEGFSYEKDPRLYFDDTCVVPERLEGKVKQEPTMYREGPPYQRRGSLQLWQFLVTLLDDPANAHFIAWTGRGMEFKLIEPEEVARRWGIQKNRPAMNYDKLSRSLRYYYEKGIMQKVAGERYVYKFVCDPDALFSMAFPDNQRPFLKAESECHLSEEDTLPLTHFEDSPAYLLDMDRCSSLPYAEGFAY
# Sequence of ELF4 (Q99607 whole entry): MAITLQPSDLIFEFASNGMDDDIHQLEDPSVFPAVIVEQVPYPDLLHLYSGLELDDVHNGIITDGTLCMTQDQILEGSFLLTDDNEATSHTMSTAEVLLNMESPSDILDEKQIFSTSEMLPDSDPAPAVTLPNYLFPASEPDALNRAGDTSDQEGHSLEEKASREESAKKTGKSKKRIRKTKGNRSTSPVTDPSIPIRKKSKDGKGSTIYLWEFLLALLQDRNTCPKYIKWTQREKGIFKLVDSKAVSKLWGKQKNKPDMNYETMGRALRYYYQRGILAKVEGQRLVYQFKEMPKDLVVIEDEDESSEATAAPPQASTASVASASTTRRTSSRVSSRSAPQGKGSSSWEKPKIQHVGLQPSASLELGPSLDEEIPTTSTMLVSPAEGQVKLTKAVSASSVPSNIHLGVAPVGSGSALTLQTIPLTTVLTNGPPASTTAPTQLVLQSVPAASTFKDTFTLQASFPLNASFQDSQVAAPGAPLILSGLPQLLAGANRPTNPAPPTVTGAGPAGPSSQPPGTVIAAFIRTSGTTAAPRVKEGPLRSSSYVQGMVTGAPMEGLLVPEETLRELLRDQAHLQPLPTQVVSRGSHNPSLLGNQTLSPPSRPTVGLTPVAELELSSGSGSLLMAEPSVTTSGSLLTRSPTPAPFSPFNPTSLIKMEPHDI
# Sequence of CRX (O43186 whole entry): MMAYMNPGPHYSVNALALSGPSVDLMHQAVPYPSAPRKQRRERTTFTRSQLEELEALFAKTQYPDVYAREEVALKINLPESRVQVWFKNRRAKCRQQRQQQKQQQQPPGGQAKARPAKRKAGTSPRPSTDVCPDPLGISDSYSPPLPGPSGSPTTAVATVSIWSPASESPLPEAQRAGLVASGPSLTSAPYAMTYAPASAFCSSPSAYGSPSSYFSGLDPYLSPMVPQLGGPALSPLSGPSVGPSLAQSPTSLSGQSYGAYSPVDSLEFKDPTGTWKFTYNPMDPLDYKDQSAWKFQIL
# Sequence of HSF1 (Q00613 whole entry): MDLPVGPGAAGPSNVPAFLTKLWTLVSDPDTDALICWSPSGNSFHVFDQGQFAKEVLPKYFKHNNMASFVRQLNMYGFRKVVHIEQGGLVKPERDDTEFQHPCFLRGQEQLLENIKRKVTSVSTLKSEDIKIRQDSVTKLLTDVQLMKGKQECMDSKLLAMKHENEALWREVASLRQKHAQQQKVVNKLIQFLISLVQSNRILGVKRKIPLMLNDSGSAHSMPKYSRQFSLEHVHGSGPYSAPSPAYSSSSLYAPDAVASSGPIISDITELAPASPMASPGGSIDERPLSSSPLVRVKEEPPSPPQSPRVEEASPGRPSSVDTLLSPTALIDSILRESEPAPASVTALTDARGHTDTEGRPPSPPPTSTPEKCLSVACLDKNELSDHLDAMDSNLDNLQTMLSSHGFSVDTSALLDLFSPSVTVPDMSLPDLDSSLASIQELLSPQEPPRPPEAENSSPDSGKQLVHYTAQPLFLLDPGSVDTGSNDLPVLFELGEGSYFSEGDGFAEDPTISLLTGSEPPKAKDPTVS
# Sequence of ETV1 (P50549 whole entry): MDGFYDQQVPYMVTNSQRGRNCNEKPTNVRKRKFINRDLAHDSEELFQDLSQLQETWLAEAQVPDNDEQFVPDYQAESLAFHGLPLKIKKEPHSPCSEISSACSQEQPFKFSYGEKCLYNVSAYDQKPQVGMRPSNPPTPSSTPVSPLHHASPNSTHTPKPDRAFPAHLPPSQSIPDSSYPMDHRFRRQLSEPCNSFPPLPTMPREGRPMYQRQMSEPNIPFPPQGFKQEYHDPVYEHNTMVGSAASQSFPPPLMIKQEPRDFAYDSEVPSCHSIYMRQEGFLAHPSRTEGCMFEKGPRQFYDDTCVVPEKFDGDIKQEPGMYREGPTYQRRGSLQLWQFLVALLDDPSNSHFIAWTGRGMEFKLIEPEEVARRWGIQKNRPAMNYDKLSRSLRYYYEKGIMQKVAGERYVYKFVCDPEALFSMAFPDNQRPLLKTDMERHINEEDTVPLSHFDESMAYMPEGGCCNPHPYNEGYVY
# Sequence of SPIB (Q01892 whole entry): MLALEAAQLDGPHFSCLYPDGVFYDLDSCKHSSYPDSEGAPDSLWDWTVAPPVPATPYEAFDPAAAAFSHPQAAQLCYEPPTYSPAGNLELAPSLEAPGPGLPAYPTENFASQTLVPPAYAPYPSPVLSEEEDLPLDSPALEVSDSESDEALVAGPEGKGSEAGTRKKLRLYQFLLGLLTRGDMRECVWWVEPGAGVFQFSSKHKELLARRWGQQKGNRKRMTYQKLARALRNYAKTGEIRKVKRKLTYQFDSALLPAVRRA
sequence,measurement,setting,value
ATCCCG,binding signal,FLI1,"1.5 fold enrichment (6-mer frequency, TF over GST control)"
same,binding signal,ELK1,"1.36 fold enrichment (6-mer frequency, TF over GST control)"
same,binding signal,GABPA,"1.47 fold enrichment (6-mer frequency, TF over GST control)"
same,binding signal,ERG,"1.44 fold enrichment (6-mer frequency, TF over GST control)"
same,binding signal,ELF1,"1.42 fold enrichment (6-mer frequency, TF over GST control)"
same,binding signal,EHF,"1.39 fold enrichment (6-mer frequency, TF over GST control)"
same,binding signal,SPI1,"1.32 fold enrichment (6-mer frequency, TF over GST control)"
same,binding signal,SPIB,"1.39 fold enrichment (6-mer frequency, TF over GST control)"
same,binding signal,ELK3,"1.34 fold enrichment (6-mer frequency, TF over GST control)"
same,binding signal,FEV,"1.35 fold enrichment (6-mer frequency, TF over GST control)"
same,binding signal,ETV5,"1.43 fold enrichment (6-mer frequency, TF over GST control)"
same,binding signal,HSF1,"1.58 fold enrichment (6-mer frequency, TF over GST control)"
same,binding signal,SPIC,"1.39 fold enrichment (6-mer frequency, TF over GST control)"
same,binding signal,ELF4,"1.4 fold enrichment (6-mer frequency, TF over GST control)"
same,binding signal,ELK4,"1.37 fold enrichment (6-mer frequency, TF over GST control)"
same,binding signal,ETV2,"1.28 fold enrichment (6-mer frequency, TF over GST control)"
same,binding signal,ELF3,"1.37 fold enrichment (6-mer frequency, TF over GST control)"
same,binding signal,CRX,"1.67 fold enrichment (6-mer frequency, TF over GST control)"
same,binding signal,ETV1,"1.44 fold enrichment (6-mer frequency, TF over GST control)"

# Source: article PMC7862700, “An all-to-all approach to the identification of sequence-specific readers for epigenetic DNA modifications on cytosine”
